The nature of assay [1]: Her2 expression decrease, cell viability multiplex – SKBR3 breast tumor cells, AlphaScreen, ATP viability, primary screen (AID 461;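 active = Her2 level under about 52% in both replicate screens, with viability over 70% of control, limit read from the data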;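 for Her2 level: lower value means less Her2 protein in the cells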;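 for viability: percent of carrier control wells set as 100% viability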). The conditions noted are these: SKBR3 Her2 protein level, 18-24 h, measured here: SKBR3 viability, ATP luminescence, at 10 µM. On the technique in general: Alpha assays give light when donor and acceptor beads are brought close together.
The target in assay [2] is Receptor tyrosine-protein kinase erbB-2 (Homo sapiens) (UniProt P04626). Described as above. The note with it: 18-24 h, at 10 µM, stronger effect = lower value.
Chain of Receptor tyrosine-protein kinase erbB-2 (Homo sapiens) (P04626 whole entry, looked up): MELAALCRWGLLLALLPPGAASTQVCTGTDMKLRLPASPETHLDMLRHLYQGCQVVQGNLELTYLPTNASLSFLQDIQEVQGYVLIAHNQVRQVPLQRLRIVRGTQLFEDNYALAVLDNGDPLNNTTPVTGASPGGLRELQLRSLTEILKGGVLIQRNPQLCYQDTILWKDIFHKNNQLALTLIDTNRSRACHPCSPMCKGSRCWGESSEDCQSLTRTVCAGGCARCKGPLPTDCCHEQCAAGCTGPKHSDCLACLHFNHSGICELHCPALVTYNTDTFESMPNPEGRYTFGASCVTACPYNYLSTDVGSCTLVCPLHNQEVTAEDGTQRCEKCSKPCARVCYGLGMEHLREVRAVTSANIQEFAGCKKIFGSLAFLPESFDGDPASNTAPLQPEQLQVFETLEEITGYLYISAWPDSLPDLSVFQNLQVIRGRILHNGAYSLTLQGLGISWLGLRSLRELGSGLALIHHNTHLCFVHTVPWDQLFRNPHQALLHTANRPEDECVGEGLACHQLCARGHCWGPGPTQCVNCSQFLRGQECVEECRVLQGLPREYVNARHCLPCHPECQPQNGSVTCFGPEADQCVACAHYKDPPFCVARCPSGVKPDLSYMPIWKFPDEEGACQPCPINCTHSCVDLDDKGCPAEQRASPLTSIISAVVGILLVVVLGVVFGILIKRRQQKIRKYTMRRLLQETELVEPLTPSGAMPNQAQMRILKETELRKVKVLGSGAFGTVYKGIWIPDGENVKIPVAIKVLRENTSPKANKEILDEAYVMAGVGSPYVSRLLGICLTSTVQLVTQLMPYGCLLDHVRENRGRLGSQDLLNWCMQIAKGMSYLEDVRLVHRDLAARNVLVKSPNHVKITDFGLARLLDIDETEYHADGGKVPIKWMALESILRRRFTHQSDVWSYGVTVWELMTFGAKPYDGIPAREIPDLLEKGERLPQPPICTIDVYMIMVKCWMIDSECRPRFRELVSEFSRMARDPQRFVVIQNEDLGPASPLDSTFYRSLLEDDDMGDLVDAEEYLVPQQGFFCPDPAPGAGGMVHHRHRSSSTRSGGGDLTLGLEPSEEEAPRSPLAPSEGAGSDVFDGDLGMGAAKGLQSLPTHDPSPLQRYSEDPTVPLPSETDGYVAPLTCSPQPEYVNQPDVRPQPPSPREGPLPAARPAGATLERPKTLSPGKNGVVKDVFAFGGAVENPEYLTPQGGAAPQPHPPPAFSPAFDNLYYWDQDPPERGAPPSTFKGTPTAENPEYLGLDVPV
Assay [3] can be described thus: reduced viability of SK-BR-3 breast cancer cells – cell-based, 24 h, human, pilot screen (AID 572;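 active = viability at or below 10% of carrier control in both of two separate runs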;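 note: compound exposure lasted between 18 and 24 h rather than exactly 24 h; 100% = carrier-treated control wells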). The conditions noted are these: SK-BR-3 viability, CellTiter-Glo luminescence, at 10 µM, stronger effect = lower value. For orientation: ATP-based viability assays read luminescence as a measure of living cells.
Assay [4] can be described thus: HUVEC growth inhibition – cell-based, human, primary screen (AID 575;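 active = viability at or below 30% in both replicate assays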;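 note: 100% = median of untreated cell wells with 0.1% DMSO on each plate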). The note with it: HUVEC proliferation, CellTiter-Glo luminescence, 72 h; at 10 µM; stronger effect = lower value.
Assay [5] can be described thus: H69AR cell proliferation blockers – human, duplicate replicates, primary screen (AID 580;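 active = viability at or under a set limit in both replicates, limit being median viability minus 3 SD, cut at about 48% in these data, passing the limit was not always enough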;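 note: 100% = mean luminescence of untreated wells and 0% = no signal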). The conditions noted are these: H69AR lung tumor cells viability, ATP luminescence, 72 h; at 10 µM; stronger effect = lower value.
The nature of assay [6]: MRP1 drug-resistance reversers in H69AR cells – cell-based, doxorubicin co-treatment, pilot screen (AID 601;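 active = viability loss from added drug above about 55%, and viability with drug at most 40%, in both replicates, limit read from the data, passing the limit was not always enough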). The conditions noted are these: CellTiter-Glo, 72 h, at 10 µM; for differential viability (reversal): stronger effect = higher value.
Assay [7] is described as follows: yeast transport mutant growth inhibition pilot in 384-well plates, post-Golgi transport modulator project (AID 636; in the data active = inhibition above about 31%). The conditions noted are these: absorbance 615 nm, about 18 h, stronger effect = higher value.
Assay [8] can be described thus: growth suppression of yeast trafficking mutant, preliminary HTS, modulators of trafficking downstream of Golgi apparatus project, 1536-format plate, OD 615 nm (AID 637; in the data active = inhibition above about 30%). The note with it: yeast transport mutant growth, absorbance 615 nm, 18 h; stronger effect = higher value.
Assay [9] is described as follows: S. cerevisiae growth inhibition in permissive medium (OD615), pilot counter-assay for S. cerevisiae lifespan shortening project, permissive growth control (AID 705;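 active = growth inhibition above 25% in both replicates, a cutoff set 3 SD above the mean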). The conditions noted are these: OD615, 24 h, at 10 µM, stronger effect = higher value.
Assay [10] in a line: S. cerevisiae growth inhibition in restrictive medium, OD615, pilot screen, restrictive growth control, yeast lifespan reduction project (AID 706;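 active = growth inhibition above a set limit, 3 SD over mean compound inhibition, in both replicates, cut at about 43% in these data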;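 note: modified DeaD lifespan yeast strain shifted to restrictive glucose medium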). The conditions noted are these: OD615, 48 h, at 10 µM, stronger effect = higher value.
Assay [11] in a line: doxorubicin toxicity protection in MRP-1 cells – H69AR cells, CellTiter-Glo, duplicate, MRP-1 activator project, pilot screen (AID 807;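 active = viability increase at or above a cutoff of the median across tested compounds plus 3 SD, cut at about 8.5% in these data, passing the limit was not always enough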;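 note: compound pretreatment 18-22 h then 72 h combined with doxorubicin; 0% = doxorubicin alone and 100% = vehicle without doxorubicin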). The note with it: H69AR viability with doxorubicin, CellTiter-Glo luminescence; at 10 µM; stronger effect = higher value.
Assay [12] in a line: viability of HCT116 without oncogenic beta-catenin – human colon tumor cells, pilot screen (AID 823;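 active = cell viability at or below a set limit in both duplicate runs, the limit being the all-compound median minus 4 SD, cut at about 23% in these data, passing the limit was not always enough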;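 note: 0% = wells killed by 20 µM Hyamine and 100% = untreated DMSO cell wells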). The note with it: HCT116 beta-catenin knockout viability, CellTiter-Glo, 60 h; at 10 µM; stronger effect = lower value.
A short description of assay [13]: viability of PTEN-null HCT116 cells – cell-based, HCT116 clonal line, CellTiter-Glo, pilot screen (AID 824).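 Note: 0% = 20 µM Hyamine control and 100% = vehicle cell control.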 The conditions noted are these: HCT116 PTEN-deleted viability, 60 h, at 10 µM, stronger effect = lower value.
Assay [14] can be described thus: RAM signaling pathway blockade in yeast – S. cerevisiae, Pdr1DBD-CYC8 efflux-inhibited sensitized strain, primary screen (AID 1298;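 active = RAM network inhibition above 8.4% in each of two replicates, 3 SD over the compound average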;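 note: 0% = DMSO untreated cells without growth and 100% = 10 µM 1-NA-PP1 full growth; higher means more yeast growth rescued from 5-FOA killing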). The note with it: S. cerevisiae cbk1-as DSE1-URA3 strain, 5-FOA growth OD615, 2 d; at 50 µM; stronger effect = higher value.
Assay [15] in a line: RAM pathway blockade in budding yeast – dse1pr::URA3 reporter, 5-FOA selection, pilot screen (AID 869;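 active = inhibition over a set limit, the all-compound mean plus 3 SD, in both replicate runs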;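 note: 0% = DMSO wells with no growth and 100% = 10 µM 1-NA-PP1 with full growth; RAM network block rescues cells from 5-FOA so hits raise OD615 growth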). The conditions noted are these: S. cerevisiae dse1pr::URA3 5-FOA growth, OD615, 2 d; at 10 µM; stronger effect = higher value; strain carries analog-sensitive mutant Cbk1 kinase.
[16] abbreviates: H69AR cells + 2 uM doxorubicin, measured here: viability with 2 uM doxorubicin, stronger effect = lower value.
Where [17] appears, read: H69AR cells, compound alone cytotoxicity.

The structures appear in SMILES notation. Inconclusive results are not listed. Calls of active or inactive are those of the source.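 Rule for the calls, unless noted: active = viability at or below 27.92% in each of two runs, the all-compound median minus 4 SD; inconclusive = no clear call, values can overlap the other calls; inactive = the rest.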

Five compounds from PubChem BioAssay can be followed below.

As a reminder, the viability is a read-out of living cells in per cent, often relative to untreated cells. As a reminder, the inhibition is the relative decrease from the control value, in per cent.

In the case of `CCCCOC(=O)Nc1nc2ccc(OC)cc2s1`, the viability in [1] was 94%; in assay [3], 94% (inactive); in assay [4], 92.3% (inactive); in [5], 99.7% (inactive); in [6] (setting [16]) it was 83.3%; in assay [6] (setting [17]) it was 99.7%. Further, the viability in assay [12] was 96.3% (inactive); in assay [13], 93.7% (inactive). For the same compound, the Her2 level in assay [2] was 92% (inactive). In addition, the differential viability (reversal) in [6] (H69AR cells + 2 uM doxorubicin) is 16.4% (inactive). Further, the inhibition was -6.08% (inactive) in assay [7] and -6.17% (inactive) in [8]. Besides, the growth inhibition in assay [9] is -8.06% (inactive); in assay [10], -16.4% (inactive). The viability increase in [11] was 2.27% (inactive). The RAM network inhibition in assay [14] is 7.75% (inactive).
With `CCCC(=O)N1CC(=O)Nc2ccc(C)cc2C1c1ccc(F)cc1` (stereo not drawn), the viability in [1] is 86%; in assay [3], 86% (inactive); in [4], 79.9% (inactive); in assay [5], 97.4% (inactive); in assay [6] (setting [16]), 77.1%; in [6] (setting [17]), 97.4%. For the same compound, the viability is 82.2% (inactive) in assay [12] and 84.2% (inactive) in [13]. Besides, the Her2 level in assay [2] was 101% (inactive). Besides, the differential viability (reversal) in assay [6] (H69AR cells + 2 uM doxorubicin) was 20.3% (inactive). In addition, the inhibition in assay [7] was -2% (inactive); in [8] it was 0.16% (inactive); in [15], 1.42% (inactive). Moreover, the growth inhibition in assay [9] is -8.09% (inactive); in assay [10], -8.8% (inactive). Also, the viability increase in assay [11] is -3.73% (inactive). Besides, in assay [14], the RAM network inhibition was 2.82% (inactive).
In the case of `CCc1ccc(N(CC(=O)NC2CCCC2)S(=O)(=O)c2c(C)noc2C)cc1`, the viability is 102% in assay [1]; 102% (inactive) in assay [3]; 101% (inactive) in assay [4]; 84% (inactive) in [5]; 80.2% in assay [6] (setting [16]); 84% in assay [6] (setting [17]). For the same compound, the viability in assay [12] is 92.3% (inactive); in assay [13], 93.8% (inactive). Besides, the Her2 level in assay [2] was 110% (inactive). Further, the differential viability (reversal) in assay [6] (H69AR cells + 2 uM doxorubicin) is 3.79% (inactive). For the same compound, the inhibition was -4.4% (inactive) in assay [7] and -0.83% (inactive) in [8]. The growth inhibition in assay [9] was -3.32% (inactive); in assay [10], 3.27% (inactive). Moreover, in assay [11], the viability increase was -1.49% (inactive). In addition, the RAM network inhibition in assay [14] was 2.82% (inactive).
In the case of `COc1cc(C(=O)Nc2cccc(-c3nncn3C)c2)cc(OC)c1OC`, the viability in assay [1] is 102%; in assay [3] it was 102% (inactive); in assay [4], 101% (inactive); in assay [5], 89% (inactive); in assay [6] (setting [16]), 81.2%; in assay [6] (setting [17]) it was 89%. For the same compound, the values for the viability in [12] and in [13] were 91.4% (inactive) and 104% (inactive), respectively. Besides, in [2], the Her2 level is 110% (inactive). Also, in [6] (H69AR cells + 2 uM doxorubicin), the differential viability (reversal) was 7.79% (inactive). In addition, the inhibition is -2.31% (inactive) in assay [7], -5.5% (inactive) in [8] and 0.045% (inactive) in assay [15]. Also, the growth inhibition in assay [9] was 2.38% (inactive); in assay [10], 4.63% (inactive). The viability increase in assay [11] was -1.76% (inactive). Also, the RAM network inhibition in [14] is 1.54% (inactive).
With `CCCCN=CC1=C(O)C(C(=O)OC)C(C)(C)CC1=O` (stereo not drawn), the viability in assay [1] is 79%; in assay [3] it was 79% (inactive); in assay [4], 104% (inactive); in assay [5], 91.4% (inactive); in assay [6] (setting [16]), 86.9%; in assay [6] (setting [17]) it was 91.4%. Also, the figures for the viability in assay [12] and in assay [13] were 93.8% (inactive) and 93.9% (inactive), respectively. In assay [2], the Her2 level was 93.5% (inactive). Also, the differential viability (reversal) in assay [6] (H69AR cells + 2 uM doxorubicin) was 4.54% (inactive). For the same compound, the inhibition is 1.03% (inactive) in assay [7], 25.8% (inactive) in [8] and 0.72% (inactive) in assay [15]. Besides, the growth inhibition is -1.01% (inactive) in [9] and -5.23% (inactive) in assay [10]. Besides, the viability increase in assay [11] was -0.63% (inactive). For the same compound, in [14], the RAM network inhibition was 1.5% (inactive).
